Experimental data: PubChem BioAssay (NCI)
Compounds without any hit were thinned out: in the full panel of roughly 79,000, 15% have a hit. The source made the active and inactive calls. Rule as the data show it: active = growth inhibition above about 70%; inactive = the rest.

Tests used:
[1] = NCI Yeast Anticancer Drug Screen. Data for the rad52 strain (AID 147);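 also: 0% = growth of vehicle-treated control cultures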; conditions: S. cerevisiae rad52 mutant growth inhibition, hits give high values
How it was run: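 Inhibition of yeast growth, referenced to vehicle controls, was the measured output for a strain with defective DNA damage repair.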

[2] = NCI Yeast Anticancer Drug Screen. Data for the wt1 strain (AID 149);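 also: 0% = growth of vehicle-treated wt1 cultures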; conditions: S. cerevisiae wt1 strain (SPY 50644) growth inhibition, hits give high values
How it was run: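 wt1 strain grown with compound or vehicle; inhibition taken from the growth difference.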

[3] = NCI Yeast Anticancer Drug Screen. Data for the rad50EPP+ strain (AID 151);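 also: 0% = growth of vehicle-treated control cultures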; conditions: S. cerevisiae rad50 mutant strain, hits give high values
How it was run: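 Genetically defined yeast (rad50EPP+, DNA damage repair alteration) is grown with compound, and inhibition of growth is expressed relative to vehicle-treated controls.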

[4] = NCI Yeast Anticancer Drug Screen. Data for the mgt1 strain (AID 153); conditions: S. cerevisiae mgt1 mutant growth inhibition, hits give high values
How it was run: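 In the mgt1 strain, test compounds were added and growth inhibition was determined relative to vehicle-treated controls.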

[5] = NCI Yeast Anticancer Drug Screen. Data for the rad50 strain (AID 155);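 also: 0% = growth of vehicle-only cultures of the same strain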; conditions: S. cerevisiae rad50 strain growth inhibition, hits give high values
How it was run: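 DNA repair mutant yeast, compound exposure, growth read-out; inhibition is taken relative to vehicle.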

[6] = NCI Yeast Anticancer Drug Screen. Data for the mec2-1 strain (AID 157); conditions: S. cerevisiae mec2-1 strain, hits give high values
How it was run: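 Each compound was tested on mec2-1 yeast, a strain altered in DNA damage repair or cell cycle control. Growth inhibition is reported relative to vehicle.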

[7] = NCI Yeast Anticancer Drug Screen. Data for the rad14 strain (AID 159);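 also: 0% = growth of vehicle-treated control cultures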; conditions: S. cerevisiae rad14 strain growth inhibition, hits give high values
How it was run: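 DNA repair-defective yeast, compound-exposed; % growth inhibition derived by comparison with vehicle-treated controls.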

[8] = NCI Yeast Anticancer Drug Screen. Data for the sgs1 mgt1 strain (AID 161);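 also: 0% = growth of cultures given vehicle only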; conditions: S. cerevisiae sgs1 mgt1 strain, hits give high values
How it was run: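 Inhibition of yeast growth, normalised to vehicle-treated controls, is reported for a strain bearing genetic alterations in DNA damage repair.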

[9] = NCI Yeast Anticancer Drug Screen. Data for the CLN2oe strain (AID 163);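 also: 0% = growth of vehicle-only control cultures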; conditions: S. cerevisiae CLN2oe strain, hits give high values
How it was run: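 First, the altered yeast strain was treated with each compound; second, its growth was measured; finally, inhibition was derived by comparison with vehicle controls.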

[10] = NCI Yeast Anticancer Drug Screen. Data for the cln2 rad14 strain (AID 165);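 also: 0% = growth equal to vehicle treated cultures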; conditions: S. cerevisiae cln2 rad14 strain, hits give high values
How it was run: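 Test compounds were added to cln2 rad14 yeast cultures; inhibition of growth was then determined by comparison with vehicle treatment.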

[11] = NCI Yeast Anticancer Drug Screen. Data for the bub3 strain (AID 167); conditions: S. cerevisiae bub3 mutant strain, hits give high values
How it was run: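 In this screen, a yeast mutant lacking normal mitotic checkpoint function is challenged with compound. Relative growth versus vehicle gives the inhibition value.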

[12] = NCI Yeast Anticancer Drug Screen. Data for the wt2 strain (AID 169);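 also: 0% = growth of vehicle-treated yeast cultures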; conditions: S. cerevisiae wt2 strain growth inhibition, hits give high values
How it was run: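 The panel's yeast strains carry defined changes in DNA repair or cell cycle genes. Each strain is grown with compound, and growth loss is scored relative to vehicle.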

[13] = NCI Yeast Anticancer Drug Screen. Data for the mlh1 strain (AID 171);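 also: 0% = growth of vehicle-treated control cultures of the same strain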; conditions: S. cerevisiae mlh1 strain growth inhibition, hits give high values
How it was run: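 Inhibition values reflect reduced yeast growth in the presence of compound, referenced to vehicle controls, using a strain chosen for its alteration in DNA repair or cell cycle control.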

[14] = NCI Yeast Anticancer Drug Screen. Data for the sgs1 strain (AID 173);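 also: 0% = growth of vehicle-only control cultures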; conditions: S. cerevisiae sgs1 mutant, hits give high values
How it was run: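 Vehicle-treated cultures served as reference for growth inhibition of a yeast strain altered in DNA damage repair or cell cycle control after compound exposure.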

[15] = NCI Yeast Anticancer Drug Screen. Data for the mlh1 rad18 strain (AID 175); conditions: S. cerevisiae mlh1 rad18 strain growth inhibition, hits give high values
How it was run: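 Inhibition values reflect reduced growth of mutant yeast versus vehicle-treated controls following compound exposure; the mutations affect DNA damage repair.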

[16] = NCI Yeast Anticancer Drug Screen. Data for the rad18 strain (AID 177); conditions: S. cerevisiae rad18 mutant growth inhibition, hits give high values
How it was run: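 Steps: expose repair-mutant yeast to compound; measure growth; express as inhibition relative to vehicle control.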

[17] = at 5.0 µM (retest, dose inferred, filed as 0.5)
[18] = at 50.0 µM (retest, dose inferred, filed as 5.0)

Measured: growth inhibition

CCOC(=O)c1[nH]n(-c2ccccc2)c(=O)c1C=NC(=S)C(N)=S
inactive: [1]; at 1.2 µM 24% | [1]; at 3.7 µM 21% | [1]; at 11.0 µM 30% | [2]; at 1.2 µM 19% | [2]; at 3.7 µM 8% | [2]; at 11.0 µM 25% | [2]; at 33.0 µM 29% | [3]; at 1.2 µM -3% | [3]; at 3.7 µM -23% | [3]; at 11.0 µM 5% | [3]; at 33.0 µM 30% | [3]; at 100.0 µM 69% | [4]; at 1.2 µM -6% | [4]; at 3.7 µM -10% | [4]; at 11.0 µM -16% | [4]; at 33.0 µM 34% | [5]; at 1.2 µM 8% | [5]; at 3.7 µM 29% | [5]; [17] -36% | [5]; at 11.0 µM 31% | [5]; [18] 19% | [6]; at 1.2 µM 5% | [6]; at 3.7 µM 5% | [6]; [17] -22% | [6]; at 11.0 µM -12% | [7]; at 1.2 µM -15% | [7]; at 3.7 µM -15% | [7]; at 11.0 µM -11% | [8]; [17] -4% | [8]; [18] 13% | [9]; at 1.2 µM -8% | [9]; at 3.7 µM -7% | [9]; at 11.0 µM 2% | [9]; at 33.0 µM 35% | [10]; [17] -4% | [10]; [18] 12% | [11]; at 1.2 µM -8% | [11]; at 3.7 µM -4% | [11]; [17] -27% | [11]; at 11.0 µM -8% | [11]; at 33.0 µM 8% | [11]; at 50.0 µM 60.2% | [12]; at 1.2 µM -2% | [12]; at 3.7 µM 0% | [12]; at 11.0 µM 7% | [12]; at 33.0 µM 46% | [13]; at 1.2 µM 22% | [13]; at 3.7 µM 16% | [13]; at 11.0 µM 43% | [14]; at 1.2 µM 21% | [14]; at 3.7 µM 27% | [14]; at 11.0 µM 41% | [15]; [17] -3% | [16]; at 1.2 µM 0% | [16]; at 3.7 µM -4% | [16]; at 11.0 µM 2% | [16]; at 33.0 µM 67%
active: [1]; at 33.0 µM 71% | [1]; at 100.0 µM 97% | [2]; at 100.0 µM 98% | [4]; at 100.0 µM 97% | [5]; at 33.0 µM 90% | [5]; at 50.0 µM 87.5% | [5]; at 100.0 µM 97% | [6]; at 33.0 µM 96% | [6]; [18] 88% | [6]; at 50.0 µM 90.7% | [6]; at 100.0 µM 97% | [7]; at 33.0 µM 95% | [7]; at 100.0 µM 97% | [8]; at 50.0 µM 91% | [9]; at 100.0 µM 97% | [10]; at 50.0 µM 90.4% | [11]; [18] 92% | [11]; at 100.0 µM 97% | [12]; at 100.0 µM 98% | [13]; at 33.0 µM 96% | [13]; at 100.0 µM 97% | [14]; at 33.0 µM 96% | [14]; at 100.0 µM 97% | [15]; [18] 92% | [15]; at 50.0 µM 86.3% | [16]; at 100.0 µM 97%

c1ccc2cc(NCNc3ccc4ccccc4c3)ccc2c1
active: [5]; [18] 75% | [5]; at 50.0 µM 95.8% | [8]; at 50.0 µM 95.3% | [10]; at 50.0 µM 76.9% | [11]; [18] 76% | [11]; at 50.0 µM 94.8% | [15]; at 50.0 µM 94.9%
inactive: [1]; at 1.2 µM -3% | [1]; at 3.7 µM -6% | [1]; at 11.0 µM -9% | [1]; at 33.0 µM 1% | [1]; at 100.0 µM 24% | [2]; at 1.2 µM 2% | [2]; at 3.7 µM 3% | [2]; at 11.0 µM 6% | [2]; at 33.0 µM 11% | [2]; at 100.0 µM 16% | [3]; at 1.2 µM 0% | [3]; at 3.7 µM 6% | [3]; at 11.0 µM 11% | [3]; at 33.0 µM 26% | [3]; at 100.0 µM 42% | [4]; at 1.2 µM 1% | [4]; at 3.7 µM 0% | [4]; at 11.0 µM 3% | [4]; at 33.0 µM 8% | [4]; at 100.0 µM 12% | [5]; at 1.2 µM 1% | [5]; at 3.7 µM -5% | [5]; [17] -9% | [5]; at 11.0 µM 5% | [5]; at 33.0 µM 0% | [5]; at 100.0 µM 22% | [6]; at 1.2 µM 0% | [6]; at 3.7 µM 1% | [6]; [17] 8% | [6]; at 11.0 µM 3% | [6]; at 33.0 µM 14% | [6]; [18] 46% | [6]; at 50.0 µM 69.8% | [6]; at 100.0 µM 27% | [7]; at 1.2 µM 1% | [7]; at 3.7 µM 1% | [7]; at 11.0 µM 0% | [7]; at 33.0 µM -13% | [7]; at 100.0 µM 16% | [8]; [17] 0% | [8]; [18] 46% | [9]; at 1.2 µM -3% | [9]; at 3.7 µM -3% | [9]; at 11.0 µM -6% | [9]; at 33.0 µM -1% | [9]; at 100.0 µM 6% | [10]; [17] -17% | [10]; [18] -22% | [11]; at 1.2 µM 0% | [11]; at 3.7 µM 6% | [11]; [17] 18% | [11]; at 11.0 µM -22% | [11]; at 33.0 µM 51% | [11]; at 100.0 µM 55% | [12]; at 1.2 µM -1% | [12]; at 3.7 µM 1% | [12]; at 11.0 µM 1% | [12]; at 33.0 µM 7% | [12]; at 100.0 µM 12% | [13]; at 1.2 µM 3% | [13]; at 3.7 µM 3% | [13]; at 11.0 µM 4% | [13]; at 33.0 µM -22% | [13]; at 100.0 µM 15% | [14]; at 1.2 µM 3% | [14]; at 3.7 µM 0% | [14]; at 11.0 µM 1% | [14]; at 33.0 µM 8% | [14]; at 100.0 µM 27% | [15]; [17] 12% | [15]; [18] 65% | [16]; at 1.2 µM -5% | [16]; at 3.7 µM -2% | [16]; at 11.0 µM -19% | [16]; at 33.0 µM -9% | [16]; at 100.0 µM 3%
